Source: PubChem BioAssay AID1508601 (ICCB-Longwood Screening Facility, Harvard Medical School, 2020)
Screen size: about 5,700 compounds; about 85 (1%) were called active. Rule as the data show it: active = p53-positive nuclei above about 36% (passing the limit was not always enough); inactive = the rest. The entries come from a sample that favours actives as a whole.

Tests used:
[1] = p53 stabilisation in HPV-positive human cells, imaging, p53-positive nuclei imaging, 24 h, 48 h (AID 1508601); conditions: 24/48 h
[2] = biological target: Cellular tumor antigen p53 (Homo sapiens) (UniProt P04637); assay: as above; conditions: 24/48 h, stronger effect = higher value
Cellular tumor antigen p53 (Homo sapiens), sequence (P04637 whole entry, looked up): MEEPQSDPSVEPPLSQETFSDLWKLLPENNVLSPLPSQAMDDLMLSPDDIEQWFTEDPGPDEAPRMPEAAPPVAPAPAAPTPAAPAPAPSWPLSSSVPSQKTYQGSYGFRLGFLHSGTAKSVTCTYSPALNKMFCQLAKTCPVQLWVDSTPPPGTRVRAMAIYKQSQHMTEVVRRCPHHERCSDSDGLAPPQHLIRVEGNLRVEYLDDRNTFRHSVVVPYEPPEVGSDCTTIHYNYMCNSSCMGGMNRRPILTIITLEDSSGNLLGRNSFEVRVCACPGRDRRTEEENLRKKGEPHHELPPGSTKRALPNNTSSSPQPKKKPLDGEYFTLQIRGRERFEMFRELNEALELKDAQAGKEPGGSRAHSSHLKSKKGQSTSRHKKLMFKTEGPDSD

[3] = measured here: cell number at 24 h, concentration not given here
[4] = measured here: cell number at 48 h, concentration not given here
[5] = measured here: p53 positive nuclei at 24 h, concentration not given here
[6] = measured here: cell number at 24 h, Library stock concentration: 80 uM
[7] = measured here: cell number at 24 h, Library stock concentration: 400 uM
[8] = measured here: cell number at 24 h, Library stock concentration: 2 mM
[9] = measured here: cell number at 24 h, Library stock concentration: 3.33 mM
[10] = measured here: cell number at 24 h, Library stock concentration: 10 mM
[11] = measured here: cell number at 48 h, Library stock concentration: 80 uM
[12] = measured here: cell number at 48 h, Library stock concentration: 400 uM
[13] = measured here: cell number at 48 h, Library stock concentration: 2 mM
[14] = measured here: cell number at 48 h, Library stock concentration: 3.33 mM
[15] = measured here: cell number at 48 h, Library stock concentration: 10 mM
[16] = Library stock concentration: 80 uM
[17] = Library stock concentration: 400 uM
[18] = Library stock concentration: 2 mM
[19] = Library stock concentration: 3.33 mM
[20] = Library stock concentration: 10 mM
[21] = measured here: p53 positive nuclei at 24 h, Library stock concentration: 80 uM
[22] = measured here: p53 positive nuclei at 24 h, Library stock concentration: 400 uM
[23] = measured here: p53 positive nuclei at 24 h, Library stock concentration: 2 mM
[24] = measured here: p53 positive nuclei at 24 h, Library stock concentration: 3.33 mM
[25] = measured here: p53 positive nuclei at 24 h, Library stock concentration: 10 mM

Cc1cc(C)c(/C=C2\C(=O)Nc3ccccc32)[nH]1
nuclei count, normalised [1, 3]: 96.2%
nuclei count, normalised [1, 4]: 102%
p53-positive nuclei, normalised ([2]; concentration not given here): 0.0559% (inactive)
p53-positive nuclei, normalised [2, 5]: 0.0506%

COc1cc(=C2C=c3ccccc3=N2)[nH]c1=Cc1[nH]c(C)cc1C
nuclei count, normalised [1, 6]: 104%
nuclei count, normalised [1, 7]: 82.2%
nuclei count, normalised [1, 8]: 74.9%
nuclei count, normalised [1, 9]: 71.2%
nuclei count, normalised [1, 10]: 65.9%
nuclei count, normalised [1, 11]: 101%
nuclei count, normalised [1, 12]: 75.4%
nuclei count, normalised [1, 13]: 60.3%
nuclei count, normalised [1, 14]: 61.8%
nuclei count, normalised [1, 15]: 52.6%
p53-positive nuclei, normalised [2, 16]: 0.397% (inactive)
p53-positive nuclei, normalised [2, 17]: 74% (active)
p53-positive nuclei, normalised [2, 18]: 142% (active)
p53-positive nuclei, normalised [2, 19]: 137% (active)
p53-positive nuclei, normalised [2, 20]: 105% (active)
p53-positive nuclei, normalised [2, 21]: 0.165%
p53-positive nuclei, normalised [2, 22]: 72.4%
p53-positive nuclei, normalised [2, 23]: 167%
p53-positive nuclei, normalised [2, 24]: 159%
p53-positive nuclei, normalised [2, 25]: 137%

Cc1cc(C)c(C=C2C(=O)Nc3ccccc32)[nH]1
nuclei count, normalised [1, 9]: 116%
nuclei count, normalised [1, 14]: 119%
p53-positive nuclei, normalised [2, 19]: -0.0521% (inactive)
p53-positive nuclei, normalised [2, 24]: -0.278%

Nc1ccn(C2C=C(CO)C(O)C2O)c(=O)n1 (configuration not stated)
nuclei count, normalised ([1]; measured here: cell number at 24 h, Library stock concentration: 500 nM): 108%
nuclei count, normalised ([1]; measured here: cell number at 24 h, Library stock concentration: 1.5 uM): 117%
nuclei count, normalised ([1]; measured here: cell number at 24 h, Library stock concentration: 4.6 uM): 110%
nuclei count, normalised ([1]; measured here: cell number at 24 h, Library stock concentration: 13.7 uM): 119%
nuclei count, normalised ([1]; measured here: cell number at 24 h, Library stock concentration: 41 uM): 115%
nuclei count, normalised ([1]; measured here: cell number at 24 h, Library stock concentration: 123 uM): 83.8%
nuclei count, normalised ([1]; measured here: cell number at 24 h, Library stock concentration: 370 uM): 70%
nuclei count, normalised ([1]; measured here: cell number at 24 h, Library stock concentration: 1.111 mM): 73.4%
nuclei count, normalised ([1]; measured here: cell number at 24 h, Library stock concentration: 3.333 mM): 65.6%
nuclei count, normalised [1, 10]: 65.3%
nuclei count, normalised ([1]; measured here: cell number at 48 h, Library stock concentration: 500 nM): 109%
nuclei count, normalised ([1]; measured here: cell number at 48 h, Library stock concentration: 1.5 uM): 111%
nuclei count, normalised ([1]; measured here: cell number at 48 h, Library stock concentration: 4.6 uM): 111%
nuclei count, normalised ([1]; measured here: cell number at 48 h, Library stock concentration: 13.7 uM): 117%
nuclei count, normalised ([1]; measured here: cell number at 48 h, Library stock concentration: 41 uM): 105%
nuclei count, normalised ([1]; measured here: cell number at 48 h, Library stock concentration: 123 uM): 67.3%
nuclei count, normalised ([1]; measured here: cell number at 48 h, Library stock concentration: 370 uM): 54.3%
nuclei count, normalised ([1]; measured here: cell number at 48 h, Library stock concentration: 1.111 mM): 57.7%
nuclei count, normalised ([1]; measured here: cell number at 48 h, Library stock concentration: 3.333 mM): 52.7%
nuclei count, normalised [1, 15]: 52%
p53-positive nuclei, normalised ([2]; Library stock concentration: 500 nM): -0.14% (inactive)
p53-positive nuclei, normalised ([2]; Library stock concentration: 1.5 uM): -0.145% (inactive)
p53-positive nuclei, normalised ([2]; Library stock concentration: 4.6 uM): 0.0813% (inactive)
p53-positive nuclei, normalised ([2]; Library stock concentration: 13.7 uM): -0.00208% (inactive)
p53-positive nuclei, normalised ([2]; Library stock concentration: 41 uM): -0.138% (inactive)
p53-positive nuclei, normalised ([2]; Library stock concentration: 123 uM): 0.289% (inactive)
p53-positive nuclei, normalised ([2]; Library stock concentration: 370 uM): -0.0266% (inactive)
p53-positive nuclei, normalised ([2]; Library stock concentration: 1.111 mM): 0.668% (inactive)
p53-positive nuclei, normalised ([2]; Library stock concentration: 3.333 mM): 0.138% (inactive)
p53-positive nuclei, normalised [2, 20]: 0.496% (inactive)
p53-positive nuclei, normalised ([2]; measured here: p53 positive nuclei at 24 h, Library stock concentration: 500 nM): 0.0935%
p53-positive nuclei, normalised ([2]; measured here: p53 positive nuclei at 24 h, Library stock concentration: 1.5 uM): -0.093%
p53-positive nuclei, normalised ([2]; measured here: p53 positive nuclei at 24 h, Library stock concentration: 4.6 uM): -0.13%
p53-positive nuclei, normalised ([2]; measured here: p53 positive nuclei at 24 h, Library stock concentration: 13.7 uM): 0.115%
p53-positive nuclei, normalised ([2]; measured here: p53 positive nuclei at 24 h, Library stock concentration: 41 uM): -0.0784%
p53-positive nuclei, normalised ([2]; measured here: p53 positive nuclei at 24 h, Library stock concentration: 123 uM): 0.089%
p53-positive nuclei, normalised ([2]; measured here: p53 positive nuclei at 24 h, Library stock concentration: 370 uM): 0.146%
p53-positive nuclei, normalised ([2]; measured here: p53 positive nuclei at 24 h, Library stock concentration: 1.111 mM): 0.68%
p53-positive nuclei, normalised ([2]; measured here: p53 positive nuclei at 24 h, Library stock concentration: 3.333 mM): 0.184%
p53-positive nuclei, normalised [2, 25]: 0.519%

CCCCC/C=C\C/C=C\C/C=C\CCCCCCC(=O)OC
nuclei count, normalised [1, 3]: 114%
nuclei count, normalised [1, 4]: 108%
p53-positive nuclei, normalised ([2]; concentration not given here): 0.0353% (inactive)
p53-positive nuclei, normalised [2, 5]: 0.00725%

CCC(C)C(NC(=O)C(CCC(=O)O)NC(=O)C(CC(C)C)NC(=O)C1CN=C(C(N)C(C)C)S1)C(=O)NC1CCCCNC(=O)C(CC(N)=O)NC(=O)C(CC(=O)O)NC(=O)C(Cc2cnc[nH]2)NC(=O)C(Cc2ccccc2)NC(=O)C(C(C)CC)NC(=O)C(CCCN)NC1=O (configuration not stated)
nuclei count, normalised [1, 9]: 97.5%
nuclei count, normalised [1, 14]: 99%
p53-positive nuclei, normalised [2, 19]: -0.136% (inactive)
p53-positive nuclei, normalised [2, 24]: -0.227%

C[C@]12CC[C@H]3c4ccc(O)cc4CC[C@H]3[C@@H]1CCC2=O
nuclei count, normalised [1, 9]: 111%
nuclei count, normalised [1, 14]: 121%
p53-positive nuclei, normalised [2, 19]: -0.0334% (inactive)
p53-positive nuclei, normalised [2, 24]: -0.211%

COC(=O)[C@]12CCC(C)(C)C[C@@H]1[C@@H]1C(=O)C=C3[C@]4(C)C=C(C#N)C(=O)C(C)(C)[C@@H]4CC[C@@]3(C)[C@]1(C)CC2
nuclei count, normalised [1, 9]: 36.3%
nuclei count, normalised [1, 14]: 29.9%
p53-positive nuclei, normalised [2, 19]: 79.7% (active)
p53-positive nuclei, normalised [2, 24]: 88.9%

CCCCN=C(N)NO
nuclei count, normalised [1, 3]: 99.4%
nuclei count, normalised [1, 4]: 99.4%
p53-positive nuclei, normalised ([2]; concentration not given here): -0.143% (inactive)
p53-positive nuclei, normalised [2, 5]: -0.0268%

O=C(Nc1ccc(-c2ccnc(Nc3ccc(N4CCOCC4)cc3)n2)cc1)C1CCCN1 (configuration not stated)
nuclei count, normalised [1, 6]: 114%
nuclei count, normalised [1, 7]: 116%
nuclei count, normalised [1, 8]: 107%
nuclei count, normalised [1, 9]: 102%
nuclei count, normalised [1, 10]: 104%
nuclei count, normalised [1, 11]: 109%
nuclei count, normalised [1, 12]: 109%
nuclei count, normalised [1, 13]: 104%
nuclei count, normalised [1, 14]: 95.9%
nuclei count, normalised [1, 15]: 101%
p53-positive nuclei, normalised [2, 16]: 0.0592% (inactive)
p53-positive nuclei, normalised [2, 17]: -0.0399% (inactive)
p53-positive nuclei, normalised [2, 18]: -0.0329% (inactive)
p53-positive nuclei, normalised [2, 19]: -0.0902% (inactive)
p53-positive nuclei, normalised [2, 20]: 0.0109% (inactive)
p53-positive nuclei, normalised [2, 21]: 0.0145%
p53-positive nuclei, normalised [2, 22]: -0.114%
p53-positive nuclei, normalised [2, 23]: 0.0282%
p53-positive nuclei, normalised [2, 24]: -0.231%
p53-positive nuclei, normalised [2, 25]: -0.058%

Fc1cc(-c2ccnc(Nc3ccc(-n4cnc(N5CCOCC5)n4)cc3)n2)cc(N2CCOCC2)c1
nuclei count, normalised [1, 6]: 86.7%
nuclei count, normalised [1, 7]: 101%
nuclei count, normalised [1, 8]: 64.8%
nuclei count, normalised [1, 10]: 36.4%
nuclei count, normalised [1, 11]: 73%
nuclei count, normalised [1, 12]: 81%
nuclei count, normalised [1, 13]: 43.7%
nuclei count, normalised [1, 15]: 21.7%
p53-positive nuclei, normalised [2, 16]: 27.8% (inactive)
p53-positive nuclei, normalised [2, 17]: 13.6% (inactive)
p53-positive nuclei, normalised [2, 18]: 90.9% (active)
p53-positive nuclei, normalised [2, 20]: 38.1% (inactive)
p53-positive nuclei, normalised [2, 21]: 7.9%
p53-positive nuclei, normalised [2, 22]: 2.88%
p53-positive nuclei, normalised [2, 23]: 49.4%
p53-positive nuclei, normalised [2, 25]: 15.7%

Cc1nc(N)sc1-c1ccnc(Nc2ccc(N3CCOCC3)cc2)n1
nuclei count, normalised [1, 9]: 40.5%
nuclei count, normalised [1, 14]: 28.3%
p53-positive nuclei, normalised [2, 19]: -0.214% (inactive)
p53-positive nuclei, normalised [2, 24]: -0.143%

CCCC(C)NC(=O)c1ccc(Cl)c(Cl)c1 (configuration not stated)
nuclei count, normalised [1, 9]: 116%
nuclei count, normalised [1, 14]: 114%
p53-positive nuclei, normalised [2, 19]: -0.00479% (inactive)
p53-positive nuclei, normalised [2, 24]: -0.344%
